# LMNA splice mod: modulators of lamin A splicing; HeLa LMNA splicing GFP/RFP minigene ratio, 48 h; Potency, µM (doses to about 46.1 µM), hits mostly inhibitors; 200,000 compounds, 0.01% hits; active = well fitted inhibition curve with a large enough effect in the signal ratio, with a control signal flat, not every such curve was filed as active; inconclusive = small, poorly fitted or top-dose-only effect, or effect the other way, or a change in a side signal; the % refers to the signal ratio
#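 S3 HeLa stable clones carrying a lamin A-EGFP splicing minigene plus DsRed2 were seeded at 600 cells/well in Opti-MEM with 2% FBS, pin-dosed and incubated 48 h at 37°C. Acumen cytometry (488 nm) gave the GFP/RFP total-intensity ratio.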
# KinaseGlo FLuc: Kinase-Glo luciferase inhibition (counter-screen); Potency, µM (titrated, usually from 38.3 µM), actives largely listed as inhibitors; Kinase-Glo luciferase, ATP luminescence, 8 min; 200,000 compounds, 0.28% hits; Q27757; active = well fitted inhibition curve with a large enough effect; inconclusive = small, poorly fitted or top-dose-only effect; note: nearly all actives have a fitted effect of over 60% in size
#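 Compounds were added to a substrate mix at pH 7.2 (50 mM imidazole, 10 uM ATP, within the enzyme's linear range), followed by Kinase-Glo detection reagent; luminescence was measured after 8 minutes at ambient temperature.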
# IMPase inh: IMPase inhibition in cells | 120,000 tested, under 10 active | AID 901 | inhibition (IP1 accumulation), % at 46.1 µM | P97697 | CHO-M1 cells, IP1 accumulation, HTRF TR-FRET ratio; active = well fitted curve in the direction sought with a large enough effect in the signal ratio, not every such curve was filed as active; inconclusive = small, poorly fitted or top-dose-only effect, or a change in a side signal; inactive = no such curve, though single readings can be large or run the other way; the % refers to the signal ratio;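 note: cells stimulated with carbachol in lithium chloride buffer; higher means more IMPase inhibition seen as more IP1 and lower FRET ratio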
# Target sequence (P97697 whole entry, looked up): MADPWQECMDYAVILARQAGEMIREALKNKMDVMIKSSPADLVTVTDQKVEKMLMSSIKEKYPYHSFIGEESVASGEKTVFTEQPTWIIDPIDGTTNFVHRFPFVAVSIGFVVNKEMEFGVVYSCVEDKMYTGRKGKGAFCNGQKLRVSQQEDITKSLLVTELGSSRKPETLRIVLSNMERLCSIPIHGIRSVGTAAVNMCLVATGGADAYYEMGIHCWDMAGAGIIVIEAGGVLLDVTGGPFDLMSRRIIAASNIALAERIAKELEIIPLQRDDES
#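 Seeded CHO-M1 cells were dosed with compound at up to 46 uM, stimulated with carbachol for 30 min, then lysed in IP-One detection reagents. Higher IP1 lowers the TR-FRET signal.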
# ALDH1A1 block: ALDH1A1 (human) enzyme inhibition; 220,000 compounds, 7.3% hits; Potency, µM (series often up to 75.3 µM), hits mostly inhibitors; P00352; Purified ALDH1A1, NADH fluorescence, propionaldehyde substrate
# Target sequence (P00352 whole entry, looked up): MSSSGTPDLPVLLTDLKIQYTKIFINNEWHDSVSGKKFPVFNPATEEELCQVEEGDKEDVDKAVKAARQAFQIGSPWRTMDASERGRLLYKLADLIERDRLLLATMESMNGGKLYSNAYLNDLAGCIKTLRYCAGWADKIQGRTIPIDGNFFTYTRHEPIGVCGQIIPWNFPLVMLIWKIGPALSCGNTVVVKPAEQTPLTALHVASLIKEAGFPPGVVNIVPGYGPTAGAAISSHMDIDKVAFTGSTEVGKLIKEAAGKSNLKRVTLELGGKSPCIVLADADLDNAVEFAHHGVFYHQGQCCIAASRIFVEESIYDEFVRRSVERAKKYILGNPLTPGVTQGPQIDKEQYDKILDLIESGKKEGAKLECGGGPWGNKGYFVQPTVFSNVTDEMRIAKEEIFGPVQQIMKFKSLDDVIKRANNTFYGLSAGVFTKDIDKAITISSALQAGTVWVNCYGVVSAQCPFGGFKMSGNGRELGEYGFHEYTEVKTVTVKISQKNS
# PNC inhibitor: blocks assembly of the perinucleolar compartment | activity change (PNC), negative = inhibition, % at 10 µM | AID 2417 | PC3M PTB-GFP, PNC prevalence imaging, 16 h; stronger effect = lower value | 140,000 compounds, 3.1% hits;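 active = readout at or below -70, meaning at least 70% loss of cells showing the perinucleolar compartment, a nuclear body marking cancer cells; inconclusive = readout between -30 and a set limit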
#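 Compounds are pinned in duplicate onto adhered PC3M cells stably expressing GFP-tagged PTB and incubated 16 h at 37 C. Cells are then fixed, nuclei stained with Hoechst, and PNC-positive cells counted.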
# HPGD inh: blocks human HPGD enzyme activity; 150,000 compounds, 4.3% hits; purified HPGD, NADH fluorescence kinetic, PGE2 substrate; Potency, µM, hits mostly inhibitors; P15428
#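 20 nM HPGD preincubated 15 min at room temperature with compound in 50 mM Tris-HCl pH 8, 0.01% Tween 20. Started with 1 mM NAD+ and 30 uM prostaglandin E2; NADH fluorescence (360/450 nm) read 5 times over 30-s intervals, last minus first.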
# Numbers stand for hits; n = inactive; u = inconclusive; x = no result given; [ ] = another dose, or the depositor's remark. A selection: hits, their analogues and other compounds. The true share with any hit is near 10%. Unless noted, calls come from the whole dose curve; as a rule, active = well fitted inhibition curve with a large enough effect (not every such curve was filed as active); inconclusive = small, poorly fitted or top-dose-only effect, or another doubt; inactive = no such curve, though single readings can be large or run the other way.
SMILES,LMNA splice mod,KinaseGlo FLuc,IMPase inh,ALDH1A1 block,PNC inhibitor,HPGD inh
CC(C)[C@H](NC(=O)c1ccco1)C(=O)OCC(=O)N1CCc2ccccc21,n,n,n,u,n,n
CC1CCCCN1S(=O)(=O)c1ccc(S(=O)(=O)N(Cc2ccccc2)Cc2ccco2)cc1 (centres undefined),n,n,n,7.08µM,-100.0,n
Cc1ccc2c(CC(=O)NCc3ccc4c(c3)OCO4)coc2c1,n,n,n,4.47µM,n,n
COc1cc(C)c(S(=O)(=O)N2CCOCC2)cc1C,n,n,n,n,-100,n
CCOC(=O)CSc1nnc(CSc2nc3sc4c(c3c(=O)[nH]2)CCC4)n1C,n,n,n,n,n,8.9µM
CC1=NN(c2ccc([N+](=O)[O-])cc2)C(=O)/C1=C\N(C)C,n,13µM,x,u,n,n
COc1ccc(S(=O)(=O)NCC(c2ccco2)N2CCOCC2)cc1OC (centres undefined),n,x,x,x,x,x
Cc1cc(C)c2c(-n3cccc3)nn(C)c2n1,n,n,n,n,-109,n
CC(C)(C)Nc1nc(OCC#N)nc(N2CCCCC2)n1,x,n,x,18µM,x,x
CCOc1ccc(C(=O)N/N=C/c2cc([N+](=O)[O-])cs2)cc1,u,n,x,n,x,x
O=C(NCCCN1CCCCCC1)C(c1ccccc1)C1CCCCC1 (centres undefined),x,x,x,n,x,x
COc1ccc(CCNc2oc(COc3ccccc3F)nc2C#N)cc1,n,n,n,u,u,18µM
COc1ccc(CCN(C)CCCC(C#N)(c2cc(OC)c(OC)c(OC)c2)C(C)C)cc1OC (centres undefined),u,n,x,n,-115,n
CC(C)CC(c1nnnn1C1CCCCC1)N1CCN(c2ncccn2)CC1 (centres undefined),u,n,n,u,n,n
O=S(=O)(NCc1cccs1)c1cccc(S(=O)(=O)N2CCCCC2)c1,u,n,n,8.9µM,n,n
O=C(NN=C1CCCCC1)NC1CCCCC1,n,n,n,u,u,n
CCOC(=O)CCCCC(=O)c1[nH]c(=O)[nH]c1CSc1nnc2c3ccccc3n(C(C)C)c2n1,n,n,x,12.6µM,n,u
COc1ccc(C(=O)/C=C/NCc2ccc(F)cc2)cc1OC,x,x,x,22.4µM,x,x
COc1cccc(C2(O)CCN(C(=O)C3CCC3)CC2)c1,n,n,n,n,n,n
O=c1c(-c2ccc(F)cc2)nc2cnc(Nc3ccccc3)nc2n1Cc1cccs1,x,n,x,n,x,n
O=C(NC1CC(=O)N(c2ccccc2)C1)c1cc2ccccc2o1 (centres undefined),n,x,x,x,x,x
CCOC(=O)c1nn(-c2ccccc2C)c(=O)c2c(N)scc12,n[9.22 µM],n,x,9.46µM,x,x
CC(C)CC(=O)NC(=S)N1CCN(c2ccc([N+](=O)[O-])cc2Cl)CC1,u,n,x,u,n,n
CNc1oc(Cc2ccccc2)nc1S(=O)(=O)c1ccccc1,n,n,n,25µM,n,n
Clc1ncnc2scc(C3COc4ccccc4O3)c12 (centres undefined),n,n,n,17.8µM,n,28.2µM
SMILES,LMNA splice mod,KinaseGlo FLuc,IMPase inh,ALDH1A1 block,PNC inhibitor,HPGD inh
CCCC(=O)OCCNc1cc(Sc2nc3ccccc3[nH]2)c2nonc2c1[N+](=O)[O-],u,n,x,7.08µM,n,7.94µM
CCCCCC(=O)NC(=S)Nc1ccc2oc(=O)ccc2c1,n,n,x,7.1µM,x,x
CCCCN(CCCC)C(=O)c1c[nH]c2ccc(S(=O)(=O)Nc3cccc(Cl)c3C)cc2c1=O,n,x,x,x,x,x
CN1CCN(S(=O)(=O)c2ccc3c4c(cccc24)C(=O)N3)CC1,n,n,n,u,-91,u
O=C(COC(=O)Cc1ccsc1)NCc1ccccc1,n,n,n,n,n,n
CCOCCc1nn2c(=O)cc(COC(=O)c3ccc(NC(=O)C4CCCCC4)cc3)nc2s1,n,x,x,x,x,x
CS(=O)(=O)N1CCc2cc(-c3csc(NC(=O)Cc4ccccc4)n3)ccc21,u,n,n,u,-119,n
Cc1nn(Cc2ccc(Cl)cc2Cl)c(C)c1NC(=O)CCl,u,n,u,8.9µM,n,n
O=C(N1CCCCCC1)N1CCN(S(=O)(=O)c2ccccc2)CC1,n,n,n,6.3µM,n,n
Cc1cc(C)nc(/N=C(/NC(=O)Nc2ccc(Cl)c(Cl)c2)Nc2cccc(Cl)c2)n1,n,n,n,n,-113,n
COc1ccc(CCNC(=O)CN(C)S(=O)(=O)c2cccs2)cc1OC,n,n,n,n,n,n
O=C(CC1NCCNC1=O)Nc1ccc2c(c1)OCO2 (centres undefined),n,n,n,n,-91,n
Cc1sc(NC(=O)C2CC(Cl)=CCC2C(=O)O)c(C#N)c1C (centres undefined),x,n,x,n,x,x
O=C(NCCc1ccc(Cl)cc1)c1nnc(Cc2ccc(F)cc2)o1,x,x,n,x,x,x
NC(=O)c1ccc(N=Nc2c(O)c3ccccc3[nH]c2=O)cc1,x,x,x,n,x,x
Cc1cc(C(F)(F)F)n(-c2nc(C(=O)Nc3ccccc3Oc3ccccc3)cs2)n1,u,n,n,n,n,n
CC(C)(C)OC(=O)N1CCC(c2c(C(=O)NCc3ccc4c(c3)OCO4)cnn2-c2ccccc2Cl)CC1,n,x,x,x,x,x
CCn1c(SCC(=O)c2cccs2)nnc1-c1cccs1,n,x,n,u,n,x
Cc1ccccc1OCC(=O)Nc1cccc(C(=O)OCc2cc(=O)n3c(C)csc3n2)c1,n,x,x,x,x,x
CO[C@H]1COC(=O)C/C=C\[C@H](C)COC(=O)[C@@H](C)NC(=O)C/C=C\[C@@H]1C,x,x,x,n[13.5 µM],x,x
COc1ccc(CC(=O)NNC(=O)CCc2ccccc2)cc1,n,n,x,n,x,x
CCOC(=O)NC(NC(=S)Nc1ccc(OC)cc1)C(Cl)(Cl)Cl (centres undefined),n,n,x,n,n,n
COC(=O)C/C=C\[C@@H](C)[C@@H](/C=N\OC[C@@H]1O[C@H](c2ccccc2)C=C[C@@H]1Oc1ccc(OC)cc1)NS(=O)(=O)c1ccc(C)cc1,x,x,x,n[13.5 µM],x,x
O=C1Nc2ccccc2/C1=C/C(=O)c1cccs1,n,n,n,u,n,u
O=C(CC(Nc1cccc(Cl)c1Cl)C(=O)OCC(=O)c1cccs1)c1ccccc1 (centres undefined),n,n,n,u,n,n
SMILES,LMNA splice mod,KinaseGlo FLuc,IMPase inh,ALDH1A1 block,PNC inhibitor,HPGD inh
COc1cccc(CNC(=O)c2cc(S(=O)(=O)N3CCCCCC3)cn2C)c1,n,x,x,x,x,x
S=C(Nc1ccc2c(c1)OCCO2)Nc1ccc2c(c1)OCO2,x,n,x,22.4µM,x,x
O=C(CCN1CCC(c2cccs2)=N1)c1cccs1,u,x,x,3.2µM,x,x
COc1ccc(CNC(=O)COC(=O)CCOc2ccccc2)cc1,u,n,x,u,n,n
O=C(c1cc(-c2ccc(Cl)cc2)on1)N(Cc1cccc(F)c1)Cc1ccco1,n,x,x,x,x,x
O=C(O)c1ccccc1C(=O)Nc1ccc(-c2csc(-c3ccccc3)n2)cc1,n,n,n,u,-98,u
C=CCOC(=O)C1=C(C)NC(=S)NC1c1cccs1 (centres undefined),n,n,x,2.2µM,n,n
CCOC(=O)c1ccc(NC(=O)C2CCCO2)cc1 (centres undefined),n,n,n,n,n,25.1µM

# High-throughput results deposited in PubChem BioAssay by National Center for Advancing Translational Sciences (NCATS).
